The values below come from PubChem BioAssay.

Records with an inconclusive call do not appear. Calls of active or inactive are those of the source.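 Rule for the calls, unless noted: active = growth inhibition above 25% in both replicates, a cutoff set 3 SD above the mean; inconclusive = above 25% in only one replicate; inactive = the rest.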

The nature of experiment [1]: reducers of endogenous Her2 protein level, primary screen, SKBR3 breast tumor cells, AlphaScreen, ATP viability (AID 461;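 active = Her2 level under about 52% in both replicate screens, with viability over 70% of control, limit read from the data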;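 for Her2 level: lower value means less Her2 protein in the cells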;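 for viability: percent of carrier control wells set as 100% viability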). The following applies: 18-24 h, measured here: SKBR3 viability, ATP luminescence, at 10 µM. A general note: In Alpha technology, singlet oxygen from a donor bead excites a nearby acceptor bead.
Experiment [2] has as its target Receptor tyrosine-protein kinase erbB-2 (Homo sapiens) (UniProt P04626). Described as above. The conditions noted are these: 18-24 h, at 10 µM, stronger effect = lower value.
The nature of experiment [3]: SK-BR-3 cell growth inhibitors, pilot screen, 24 h, human (AID 572;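 active = viability at or below 10% of carrier control in both of two separate runs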;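 note: compound exposure lasted between 18 and 24 h rather than exactly 24 h; 100% = carrier-treated control wells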). The following applies: SK-BR-3 viability, CellTiter-Glo luminescence, at 10 µM, stronger effect = lower value. Background: ATP-based viability assays read luminescence as a measure of living cells.
Experiment [4] can be described thus: HUVEC growth inhibition – cell-based, human, primary screen (AID 575;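 active = viability at or below 30% in both replicate assays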;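 note: 100% = median of untreated cell wells with 0.1% DMSO on each plate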). The following applies: HUVEC proliferation, CellTiter-Glo luminescence, 72 h; at 10 µM; stronger effect = lower value.
Experiment [5] can be described thus: growth inhibitors of H69AR lung tumor, primary screen, human, duplicate replicates (AID 580;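 active = viability at or under a set limit in both replicates, limit being median viability minus 3 SD, cut at about 48% in these data, passing the limit was not always enough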;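 note: 100% = mean luminescence of untreated wells and 0% = no signal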). The following applies: H69AR lung tumor cells viability, ATP luminescence, 72 h; at 10 µM; stronger effect = lower value.
The nature of experiment [6]: reversal of MRP1-mediated doxorubicin resistance, pilot screen, H69AR cells, doxorubicin co-treatment (AID 601;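 active = viability loss from added drug above about 55%, and viability with drug at most 40%, in both replicates, limit read from the data, passing the limit was not always enough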). The conditions noted are these: CellTiter-Glo, 72 h, at 10 µM; for differential viability (reversal): stronger effect = higher value.
The nature of experiment [7]: 384-well plate pilot, post-Golgi transport modulator project, inhibition of yeast transport mutant growth (AID 636; in the data active = inhibition above about 31%). The following applies: absorbance 615 nm, about 18 h, stronger effect = higher value.
Experiment [8] is described as follows: growth suppression of yeast trafficking mutant, preliminary HTS, modulators of trafficking downstream of Golgi apparatus project, 1536-format plate, OD 615 nm (AID 637; in the data active = inhibition above about 30%). The following applies: yeast transport mutant growth, absorbance 615 nm, 18 h; stronger effect = higher value.
Experiment [9] can be described thus: OD615 S. cerevisiae growth inhibition, permissive medium, pilot counter-assay, permissive growth control for S. cerevisiae lifespan shortening project (AID 705). The following applies: OD615, 24 h, at 10 µM, stronger effect = higher value.
Experiment [10] can be described thus: Restrictive medium S. cerevisiae growth inhibition, OD615, pilot screen of yeast lifespan reduction project, restrictive growth control (AID 706;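 active = growth inhibition above a set limit, 3 SD over mean compound inhibition, in both replicates, cut at about 43% in these data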;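 note: modified DeaD lifespan yeast strain shifted to restrictive glucose medium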). The conditions noted are these: OD615, 48 h, at 10 µM, stronger effect = higher value.
Experiment [11] can be described thus: viability gain of MRP-1-high H69AR cells under doxorubicin, pilot screen, MRP-1 activator project, CellTiter-Glo, duplicate (AID 807;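 active = viability increase at or above a cutoff of the median across tested compounds plus 3 SD, cut at about 8.5% in these data, passing the limit was not always enough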;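 note: compound pretreatment 18-22 h then 72 h combined with doxorubicin; 0% = doxorubicin alone and 100% = vehicle without doxorubicin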). The conditions noted are these: H69AR viability with doxorubicin, CellTiter-Glo luminescence; at 10 µM; stronger effect = higher value.
The nature of experiment [12]: growth suppression of beta-catenin knockout HCT116, pilot screen, human colon tumor cells (AID 823;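 active = cell viability at or below a set limit in both duplicate runs, the limit being the all-compound median minus 4 SD, cut at about 23% in these data, passing the limit was not always enough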;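 note: 0% = wells killed by 20 µM Hyamine and 100% = untreated DMSO cell wells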). The following applies: CellTiter-Glo, 60 h, at 10 µM, stronger effect = lower value.
The nature of experiment [13]: growth suppression of PTEN-deleted HCT116, pilot screen, cell-based, HCT116 clonal line, CellTiter-Glo (AID 824;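 active = viability at or below 27.92% in each of two runs, the all-compound median minus 4 SD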;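 note: 0% = 20 µM Hyamine control and 100% = vehicle cell control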). The following applies: 60 h, at 10 µM, stronger effect = lower value.
Experiment [14] in a line: inhibitors of the yeast RAM network, pilot screen, dse1pr::URA3 reporter, 5-FOA selection (AID 869;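 active = inhibition over a set limit, the all-compound mean plus 3 SD, in both replicate runs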;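 note: 0% = DMSO wells with no growth and 100% = 10 µM 1-NA-PP1 with full growth; RAM network block rescues cells from 5-FOA so hits raise OD615 growth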). The following applies: S. cerevisiae dse1pr::URA3 5-FOA growth, OD615, 2 d; at 10 µM; stronger effect = higher value; strain carries analog-sensitive mutant Cbk1 kinase.
A short description of experiment [15]: RAM signaling pathway blockade in yeast – S. cerevisiae, Pdr1DBD-CYC8 efflux-inhibited sensitized strain, primary screen (AID 1298;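 active = RAM network inhibition above 8.4% in each of two replicates, 3 SD over the compound average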;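 note: 0% = DMSO untreated cells without growth and 100% = 10 µM 1-NA-PP1 full growth; higher means more yeast growth rescued from 5-FOA killing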). The following applies: S. cerevisiae cbk1-as DSE1-URA3 strain, 5-FOA growth OD615, 2 d; at 50 µM; stronger effect = higher value.
Setting [16] is: H69AR cells + 2 uM doxorubicin, measured here: viability with 2 uM doxorubicin, stronger effect = lower value.
The mark [17] stands for this setting: H69AR cells, compound alone cytotoxicity.

Sequence of Receptor tyrosine-protein kinase erbB-2 (Homo sapiens) (P04626 whole entry, looked up): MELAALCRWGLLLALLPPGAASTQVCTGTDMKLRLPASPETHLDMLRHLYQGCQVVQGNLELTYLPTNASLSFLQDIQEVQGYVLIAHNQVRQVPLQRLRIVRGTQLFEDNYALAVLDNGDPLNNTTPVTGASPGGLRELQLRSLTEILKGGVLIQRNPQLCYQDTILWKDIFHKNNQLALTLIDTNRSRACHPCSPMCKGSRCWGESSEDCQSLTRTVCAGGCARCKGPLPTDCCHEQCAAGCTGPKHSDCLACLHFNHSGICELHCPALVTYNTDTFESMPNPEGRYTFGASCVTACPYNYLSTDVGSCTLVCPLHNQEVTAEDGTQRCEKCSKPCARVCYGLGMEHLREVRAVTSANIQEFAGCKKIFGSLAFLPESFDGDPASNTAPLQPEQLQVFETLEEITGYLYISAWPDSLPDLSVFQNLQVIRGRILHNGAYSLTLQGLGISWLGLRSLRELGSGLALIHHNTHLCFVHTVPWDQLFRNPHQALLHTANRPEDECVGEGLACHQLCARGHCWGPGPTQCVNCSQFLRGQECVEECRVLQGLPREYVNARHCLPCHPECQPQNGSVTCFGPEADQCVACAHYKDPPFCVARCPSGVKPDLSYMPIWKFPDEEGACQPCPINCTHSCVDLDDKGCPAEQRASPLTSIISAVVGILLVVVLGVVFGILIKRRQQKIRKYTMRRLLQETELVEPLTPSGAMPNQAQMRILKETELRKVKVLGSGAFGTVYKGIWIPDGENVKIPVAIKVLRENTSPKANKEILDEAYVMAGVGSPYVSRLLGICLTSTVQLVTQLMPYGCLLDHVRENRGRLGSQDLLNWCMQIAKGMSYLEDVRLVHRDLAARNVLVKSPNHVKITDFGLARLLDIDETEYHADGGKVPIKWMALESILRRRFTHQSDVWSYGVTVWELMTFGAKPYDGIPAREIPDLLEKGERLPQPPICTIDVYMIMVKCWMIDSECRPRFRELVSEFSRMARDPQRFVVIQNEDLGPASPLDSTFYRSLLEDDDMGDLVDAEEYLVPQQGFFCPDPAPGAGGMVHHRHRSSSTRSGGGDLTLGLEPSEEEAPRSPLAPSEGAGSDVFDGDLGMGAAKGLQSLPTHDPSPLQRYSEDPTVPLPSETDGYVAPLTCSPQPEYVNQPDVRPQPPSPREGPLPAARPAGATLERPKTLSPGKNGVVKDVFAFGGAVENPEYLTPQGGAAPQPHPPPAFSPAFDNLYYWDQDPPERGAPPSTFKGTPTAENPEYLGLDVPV

The viability is a read-out of living cells in per cent, often relative to untreated cells. In general, inhibition refers to the relative decrease from the control value, in per cent. In the case of `CC(C)(NC(=O)N1CCCC1)c1cccc(C(C)(C)NC(=O)N2CCCC2)c1`, the viability in experiment [1] was 98%; in experiment [3], 98% (inactive); in experiment [4] it was 97.7% (inactive); in experiment [5], 95.5% (inactive); in [6] (setting [16]), 90.3%; in experiment [6] (setting [17]), 95.5%. The figures for the viability in experiment [12] and in [13] were 100% (inactive) and 97.4% (inactive), respectively. Besides, in experiment [2], the Her2 level is 81.5% (inactive). Besides, in experiment [6] (H69AR cells + 2 uM doxorubicin), the differential viability (reversal) was 5.27% (inactive). The inhibition is -4.42% (inactive) in experiment [7], -4% (inactive) in experiment [8] and 0.535% (inactive) in [14]. The growth inhibition in experiment [9] was 0.795% (inactive); in experiment [10], 3.39% (inactive). Further, in experiment [11], the viability increase is -0.99% (inactive). The RAM network inhibition in experiment [15] was 0.88% (inactive).
In the case of `Cc1ccccc1NC(=O)C1CCCN(S(=O)(=O)c2cccc3cccnc23)C1` (stereo not given), the viability was 90.5% in [1]; 90.5% (inactive) in experiment [3]; 94.6% (inactive) in [4]; 93.2% (inactive) in [5]; 92.2% in [6] (setting [16]); 93.2% in experiment [6] (setting [17]). Moreover, the viability in experiment [12] is 82.1% (inactive); in experiment [13] it was 81.2% (inactive). In addition, the Her2 level in experiment [2] was 96.5% (inactive). Also, in experiment [6] (H69AR cells + 2 uM doxorubicin), the differential viability (reversal) was 0.99% (inactive). Also, the inhibition was -1.73% (inactive) in [7], -5.25% (inactive) in experiment [8] and 3.01% (inactive) in [14]. Besides, the growth inhibition is -13.1% (inactive) in experiment [9] and -16.6% (inactive) in [10]. In addition, in [11], the viability increase was -2.23% (inactive). Moreover, the RAM network inhibition in experiment [15] is 1.93% (inactive).
On to `CCOC(=O)C1CCN(c2c(NC3CCCc4ccccc43)c(=O)c2=O)CC1` (stereo not given), for which the viability was 82% in [1]; 82% (inactive) in [3]; 106% (inactive) in [4]; 87.7% (inactive) in experiment [5]; 87.2% in experiment [6] (setting [16]); 87.7% in experiment [6] (setting [17]). For the same compound, the viability in experiment [12] was 102% (inactive); in experiment [13], 96.8% (inactive). For the same compound, the Her2 level in experiment [2] was 106% (inactive). Besides, in experiment [6] (H69AR cells + 2 uM doxorubicin), the differential viability (reversal) was 0.54% (inactive). Further, the results for the inhibition in experiment [7], in experiment [8] and in [14] were 1.41% (inactive), 0.67% (inactive) and -0.155% (inactive), respectively. In addition, the growth inhibition is 6.77% (inactive) in experiment [9] and -3.4% (inactive) in experiment [10]. Moreover, the viability increase in [11] was -1.77% (inactive). In experiment [15], the RAM network inhibition was 0% (inactive).
For the compound `CCCCn1c(CN2CCN(c3ccccc3)CC2)nc2c1c(=O)n(C)c(=O)n2C`, the viability in [1] is 89%; in [3], 89% (inactive); in [4], 85.7% (inactive); in [5], 85.6% (inactive); in [6] (setting [16]) it was 66.4%; in experiment [6] (setting [17]), 85.6%. Further, the viability in experiment [12] was 36.1% (inactive); in experiment [13] it was 65.2% (inactive). Besides, the Her2 level in [2] is 105% (inactive). The differential viability (reversal) in experiment [6] (H69AR cells + 2 uM doxorubicin) is 19.2% (inactive). The inhibition is -2.27% (inactive) in [7], -3.67% (inactive) in [8] and 0.475% (inactive) in experiment [14]. Further, the growth inhibition in experiment [9] is -4.55% (inactive); in [10], 1.55% (inactive). Moreover, the viability increase in experiment [11] was -3.11% (inactive). Moreover, in experiment [15], the RAM network inhibition is 2.8% (inactive).
With `CCCCN=CC1=C(O)C(C(=O)OC)C(C)(C)CC1=O` (stereo not given), the viability was 79% in experiment [1]; 79% (inactive) in [3]; 104% (inactive) in experiment [4]; 91.4% (inactive) in experiment [5]; 86.9% in experiment [6] (setting [16]); 91.4% in experiment [6] (setting [17]). The viability is 93.8% (inactive) in experiment [12] and 93.9% (inactive) in experiment [13]. Moreover, the Her2 level in [2] is 93.5% (inactive). Also, the differential viability (reversal) in experiment [6] (H69AR cells + 2 uM doxorubicin) was 4.54% (inactive). Also, the results for the inhibition in [7], in experiment [8] and in experiment [14] were 1.03% (inactive), 25.8% (inactive) and 0.72% (inactive), respectively. Also, the values for the growth inhibition in [9] and in [10] were -1.01% (inactive) and -5.23% (inactive), respectively. The viability increase in experiment [11] is -0.63% (inactive). The RAM network inhibition in experiment [15] was 1.5% (inactive).
